This is an account of results in PubChem BioAssay AID2685 (National Center for Advancing Translational Sciences (NCATS), 2010).

Screen size: about 320,000 compounds; about 2,100 (0.66%) were called active. Roughly 53% stayed inconclusive and do not appear here. The call rests on the fitted dose curve; in most records, active means well fitted inhibition curve with a large enough effect in the signal ratio, with a control signal flat (not every such curve was filed as active); inconclusive means small, poorly fitted or top-dose-only effect, or effect the other way, or a change in a side signal; inactive means flat fitted curve, though single readings scatter; the % refers to the signal ratio. The list comes from a sample in which actives are over-represented; it also holds similar structures and randomly drawn compounds.
Potency means the concentration at half of the fitted maximal effect.

This assay is described as follows: qHTS Assay for Lipid Storage Modulators in Drosophila S3 Cells.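 On cell number change: cells counted by Cell Tracker Red CMTPX staining in the red channel.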 On lipid storage change, negative = inhibition: on the % scale 0 is the no-effect control and ±100 the full control effect. The settings on record: BODIPY lipid droplet fluorescence, 18-24 h, cells fed with added oleic acid; cell number change: measured here: cell count max response; series mostly up to 46.1 µM; lipid storage change, negative = inhibition: at the top concentration. An outline of the steps:
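Laser-scanning cytometry quantifies lipid droplet accumulation (500–530 nm total intensity; droplet/cell object ratio) in oleic acid-fed (400 uM added) Drosophila S3 cells treated with a concentration series. 20 uM Triacsin C defined 100% inhibition.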
In the case of `COC(=O)c1ccc(COc2ccccc2OC)o1`, the “lipid storage change, negative = inhibition” value is 20.1% (inactive) and the cell number change came to -9.22%. For `CN1CCN(C(=O)C2=C[C@@H](c3csc4ccccc34)C[C@@H](OCc3ccc(CO)cc3)O2)CC1`, in that order: 6.22% (inactive) and 5.1%.

For `O=C(OCC(=O)N1CCN(c2ccccc2)CC1)c1ccco1`, the Potency was 23.1 µM (active) and the cell number change was -17.5%.

As for `CCN(CC#CCC(O)(c1ccccc1)c1ccccc1)C(C)C`, the “lipid storage change, negative = inhibition” value is -6.31% (inactive) and the cell number change was 1.67%. For `Cc1cc(C)cc(-n2c(C)cc(/C=N/NC(=O)c3ccncc3)c2C)c1`, in that order: -9.31% (inactive) and -4.41%. Taken in the same sequence, the figures for `CC(=O)N(Cc1ccco1)C1(C(=O)NC2CCCCC2)CCCCC1` were 1.16% (inactive) and -0.0608%.

Regarding `COc1ccc(S(=O)(=O)NCC2CCCN(C(=O)C=C(C)C)C2)cc1` (stereo not given), the “lipid storage change, negative = inhibition” value is 0.395% (inactive) and the cell number change stood at -5.61%. For `Cc1nc(C)c(C(=O)Nc2ccccc2)s1`, the “lipid storage change, negative = inhibition” value is 2.24% (inactive) and the cell number change was 13.8%. For `CN1C(=O)/C(=C/c2ccc(O)c([N+](=O)[O-])c2)N(C)C1=S`, in that order: 3.49% (inactive) and 0.447%. Taken in the same sequence, the figures for `Cc1cnc(C(=O)OCc2c(C)cc(C(C)(C)C)cc2C)cn1` were -22.9% (inactive) and 3.78%. With `O=C(Nc1ccccc1C(=O)NCCCN1CCOCC1)c1ccc(F)cc1F`, the “lipid storage change, negative = inhibition” value was 0.737% (inactive) and the cell number change turned out to be 3.6%. For `CCCc1ccc2oc(C(=O)N3CCC(O)CC3)c(C)c2c1`, in that order: -13.7% (inactive) and 4.78%. For `CN(C(=O)COC(=O)c1ccc2c(c1)NC(=O)CS2)C1CCS(=O)(=O)C1` (stereo not given), in that order: 7.52% (inactive) and 4.6%. `CCCCCCC(=O)Nc1nc(C)c(-c2csc(Nc3ccc(Cl)cc3)n2)s1`: the “lipid storage change, negative = inhibition” value was -12% (inactive). For the compound `O=C(Nc1ccc(C(=O)N2CCCCC2)cc1)Nc1cccc(Cl)c1`, the Potency is 13 µM (active). Take `CCC1CN(C(=O)N2CCC(C(=O)NCc3cc(OC)c(OC)c(OC)c3)CC2)c2ccccc2O1` (stereo not given): the compound was called inactive and the cell number change was -18%.

Turning to `FC(F)(F)c1ccccc1-n1c(CN2CCCCC2)n[nH]c1=S`, the “lipid storage change, negative = inhibition” value is -4.58% (inactive) and the cell number change came to -9.97%. Taken in the same sequence, the figures for `CC(C)N(Cc1ccccc1)C(=O)COc1ccccc1` were 12.5% (inactive) and 2.07%.

With `COc1ccccc1CNc1cncnc1`, the “lipid storage change, negative = inhibition” value is -10.3% (inactive) and the cell number change amounted to 7.04%. Take `Oc1[nH]c2ccccc2c1N=Nc1ccc(F)cc1`: the Potency was 20.6 µM (active) and the cell number change turned out to be -4.65%. For the compound `O=C(c1c[nH]c(C(=O)C(Cl)(Cl)Cl)c1)c1ccccc1F`, the “lipid storage change, negative = inhibition” value was -19.6% (inactive) and the cell number change is -11.6%. Taken in the same sequence, the figures for `COCCC(=O)N1CCC(Oc2ccc(C(=O)NCc3cc(C)n(C)n3)cc2)CC1` were -6.14% (inactive) and -14.5%. Taken in the same sequence, the figures for `Nc1nnc(SCC(=O)Nc2ccc(Cl)c(C(=O)O)c2)s1` were -24.1% (inactive) and -0.289%. For `Cc1nc(C)c(-c2csc(Nc3cccc(O)c3)n2)s1`, in that order: 8.45% (inactive) and -15.3%. Take `Cc1c(C(=O)O)oc2ccc(S(=O)(=O)N3CC(C)CC(C)C3)cc12` (stereo not given): the “lipid storage change, negative = inhibition” value is 8.14% (inactive) and the cell number change was 24.2%.

Regarding `O/N=C1\CCC\C1=C/c1ccco1`, the “lipid storage change, negative = inhibition” value was -0.642% (inactive) and the cell number change was 0.139%. For `COc1ccccc1NC(=O)Nc1c(C)nn(C)c1C`, in that order: 4.48% (inactive) and 22.1%.

Regarding `O=c1[nH]cnc2c1cnn2Cc1ccccc1Cl`, the compound was classed as inactive. As for `O=C(NNC1CC(=O)N(c2ccc(Cl)cc2)C1=O)c1ccccn1` (stereo not given), the “lipid storage change, negative = inhibition” value is -2.98% (inactive) and the cell number change was 6.05%. `Cc1ccc(S(=O)(=O)N(C)C)cc1NS(=O)(=O)c1ccc(Cl)s1`: the Potency is 6.51 µM (active) and the cell number change is 0.163%. With `COc1ccc(-c2nc(CS(=O)(=O)CC(=O)NCc3cccc(Br)c3)c(C)o2)cc1`, the Potency is 13 µM (active) and the cell number change was 10.1%.

For the compound `O=C(Nc1ccc(Cl)c(Cl)c1)OCCNC(=O)c1ccncc1`, the “lipid storage change, negative = inhibition” value is 6.78% (inactive) and the cell number change turned out to be 19.3%. Regarding `O=C1NC(=S)N/C1=C/c1ccc(Oc2ccc(C(F)(F)F)cc2[N+](=O)[O-])c(Cl)c1`, the “lipid storage change, negative = inhibition” value is -0.498% (inactive) and the cell number change is -6.9%. For the compound `COc1ccc(CCc2cc(OC)cc(=O)o2)cc1`, the “lipid storage change, negative = inhibition” value was 16.7% (inactive) and the cell number change is -1.16%.

For the compound `O=C(CCN1CCOCC1)N1CCCC(Nc2ccc(F)cc2)C1` (stereo not given), the compound was called inactive. Regarding `O=C(Nc1ccc2c(c1)OCCO2)c1ccc(Cl)c([N+](=O)[O-])c1`, the Potency was 16.4 µM (active) and the cell number change is -0.392%. Take `Cc1cc(=O)[nH]c(N/N=C/c2ccc(Cl)cc2Cl)n1`: the “lipid storage change, negative = inhibition” value was 13.3% (inactive) and the cell number change is 3.1%. Taken in the same sequence, the figures for `COCCn1c(SCC(=O)NNC(=O)c2ccccc2)nc2ccccc2c1=O` were 1.17% (inactive) and 22%. As for `O=C(COc1nsnc1N1CCOCC1)Nc1ccc(Cl)cc1`, the “lipid storage change, negative = inhibition” value is -10.2% (inactive) and the cell number change was found to be -7.64%.

As for `Cc1nc(-c2ccc(S(=O)(=O)N3CCOCC3)cc2)cs1`, the “lipid storage change, negative = inhibition” value was 4.04% (inactive).

Consider `Cc1cccc(N2CCN(c3ccc(N4C(=O)CCCC4=O)cc3[N+](=O)[O-])CC2)c1C`, for which the “lipid storage change, negative = inhibition” value was 11.2% (inactive) and the cell number change is 4.71%.

`CCOC(=O)C1=C(COC(=O)CCC(=O)c2ccc(C)cc2)NC(=O)NC1C` (stereo not given): the “lipid storage change, negative = inhibition” value was 16.2% (inactive) and the cell number change came to 25.4%. As to `CC(C)=C1SC(N2CCN(c3cccc(Cl)c3)CC2)=NC1=O`, the “lipid storage change, negative = inhibition” value is -7.9% (inactive) and the cell number change is 5.96%.

For the compound `Cc1cccc(NC(=O)c2ccc(NCCc3ccccc3)c([N+](=O)[O-])c2)c1`, the Potency is 16.4 µM (active) and the cell number change was 11.4%. For the compound `CCOc1nc(-c2ccccc2)ccc1-c1noc(-c2ccco2)n1`, the “lipid storage change, negative = inhibition” value is 4.86% (inactive) and the cell number change was -9.76%. In the case of `CCn1cc(CNC(=O)c2ccc(OC3CCN(Cc4ccccn4)CC3)cc2)cn1`, the Potency was 3.66 µM (active) and the cell number change was -18.8%. Turning to `COc1ccccc1N(CC(=O)NCC1CCCO1)C(=O)CNS(=O)(=O)c1ccccc1` (stereo not given), the compound was called inactive.

As for `CCOC(=O)c1cc(-c2ccccc2)nn1Cc1cc(CC)no1`, the “lipid storage change, negative = inhibition” value is 3.3% (inactive) and the cell number change was determined as -20.2%.
